Assay results as given in PubChem BioAssay AID489012 (National Center for Advancing Translational Sciences (NCATS), 2010).
Records with an inconclusive call do not appear. Entries that show only a call come without a potency. Active and inactive are the calls of the source. Calls come from the whole dose curve; as a rule, active = well fitted activation curve with a large enough effect; inconclusive = small, poorly fitted or top-dose-only effect; inactive = no such curve, though single readings can be large or run the other way.

biological target: Relaxin receptor 1 (Homo sapiens) (UniProt Q9HBX9); experiment: qHTS Assay for Agonists of the Relaxin Receptor RXFP1: RXFP1 Hit Validation; conditions: HEK293T-RXFP1 cAMP TR-FRET, 30 min; series mostly up to 45 µM; note: nearly all actives have a fitted effect of over 65% in size;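 for activation: cAMP rise lowers the TR-FRET signal in lysed cells with PDE4 inhibitor present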
Source text: NIH Chemical Genomics Center [NCGC] NIH Molecular Libraries Probe Production Centers Network [MLPCN] MLPCN Grant: R03 MH085705-01A1 Assay Submitter (PI): Alexander Agoulnik NCGC Assay Overview: The relaxin hormone is involved in the variety of biological functions in normal tissues and diseases. The role of relaxin is well-established in female reproduction and parturition, mammary gland and endometrial development, maintenance of myometrial quiescence during pregnancy. Relaxin signaling through its G protein-coupled receptor (GPCR) RXFP1 results in ECM remodeling through regulation of collagen deposition, cell invasiveness, proliferation and overall tissue homeostasis. […] Recombinant human relaxin (rhRlx) is currently being tested in clinical trials as a protective agent in congestive heart failure, in treating severe preeclampsia, and as an anti-fibrotic agent in systemic sclerosis. Upon relaxin binding RXFP1 activation leads to the activation of adenylate cyclase (AC) via Gs. cAMP will activate PKA, which phosphorylates many signaling proteins. Thus, detection of cAMP increase is an easy and reliable indication of relaxin receptor activation. To screen for agonists of the relaxin receptor, a HEK293T cell line stably transfected with RXFP1 was used. RXFP1 activation was assayed by changes in cAMP levels as detected with a time-resolved fluorescence energy transfer (TR-FRET) cAMP detection kit.
NCGC Assay Protocol Summary: This is a cell-based assay for cAMP second messenger response to screen for agonists of the RXFP1 receptor. The assay was conducted in the presence of a PDE4 inhibitor (Ro 20174). The cells were lysed and the cAMP levels were measured with a TR-FRET cAMP kit. Presence of cAMP in the cell lysate disrupts binding between the cryptate-labeled anti-cAMP and d2-labeled cAMP pair, leading to a decrease in the TR-FRET signal. Data were normalized to the controls for basal activity (buffer only) and 100% activity (29 nM porcine relaxin). The EC50 values were determined from concentration-response data modeled with the standard Hill equation 1536-well assay protocol for the HEK293 RXFP1 cAMP assay: (1) Add 3 ul HEK293 RXFP1 cell culture. 2000 cells/well in DMEM/F12, 10% FBS, 1x Pen/Strep (dispensed offline with MultiDrop Combi). (2) Incubate 16-24 hr at 37C, 5% CO2. (3) Add 1 ul 400uM Ro20174 in DPBS, 0.05% BSA, 0.005% Tween 20. (3) Add 23 nl compounds in DMSO solution. Final concentration was 0.5 - 58 uM. (4) Incubate 30 min at 37C, 5% CO2. (5) Add 1 ul cAMP-d2 in lysis buffer (HTRF cAMP HiRange kit, CisBio). (6) Add 1 ul anti-cAMP antibody-cryptate in lysis buffer (HTRF cAMP HiRange kit, CisBio). (7) Incubate 30 min at room temperature. […]
Potency is the fitted concentration of half-maximal effect.

Relaxin receptor 1 (Homo sapiens), sequence (Q9HBX9 whole entry, looked up): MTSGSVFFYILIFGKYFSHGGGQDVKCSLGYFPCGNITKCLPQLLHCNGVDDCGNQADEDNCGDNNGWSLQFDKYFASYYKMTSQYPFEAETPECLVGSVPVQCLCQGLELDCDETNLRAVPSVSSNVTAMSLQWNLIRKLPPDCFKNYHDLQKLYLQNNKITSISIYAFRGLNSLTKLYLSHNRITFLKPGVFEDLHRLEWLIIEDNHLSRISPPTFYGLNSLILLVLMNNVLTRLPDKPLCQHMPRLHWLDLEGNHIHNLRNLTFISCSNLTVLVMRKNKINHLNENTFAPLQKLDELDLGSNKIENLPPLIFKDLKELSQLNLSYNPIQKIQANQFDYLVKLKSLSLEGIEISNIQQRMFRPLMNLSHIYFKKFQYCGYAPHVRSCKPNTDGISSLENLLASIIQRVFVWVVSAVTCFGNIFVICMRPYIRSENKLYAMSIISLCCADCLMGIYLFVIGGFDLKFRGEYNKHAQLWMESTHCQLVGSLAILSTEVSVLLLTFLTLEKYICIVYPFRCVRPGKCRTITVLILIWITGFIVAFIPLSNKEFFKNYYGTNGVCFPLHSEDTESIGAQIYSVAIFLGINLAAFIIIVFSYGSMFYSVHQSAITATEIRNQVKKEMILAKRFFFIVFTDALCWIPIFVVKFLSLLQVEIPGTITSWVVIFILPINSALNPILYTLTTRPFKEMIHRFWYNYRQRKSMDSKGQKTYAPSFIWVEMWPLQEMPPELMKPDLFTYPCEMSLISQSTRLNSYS

Row | SMILES | Potency
1 | CCC(Oc1cc(Cl)ccc1Cl)C(=O)N1CCC2(CC1)OCCO2 (centres undefined) | inactive
2 | Nc1ncc2[nH]cnc2n1 | 13.8 µM (active)
3 | CCNC(=O)[C@H]1O[C@@H](n2cnc3c(N)ncnc32)[C@H](O)[C@@H]1O | 0.308 µM (active)
4 | O=C(O)c1sc2cc(Cl)ccc2c1Cl | inactive
